By inhibition is commonly meant the relative decrease from the control value, in per cent.

The target of assay [1] is NAD(+) hydrolase SARM1 (Homo sapiens) (UniProt Q6SZW1). As to the kind of experiment: blocking NAD cleavage by SARM1 SAM-TIR – cell lysate, NAD-Glo luminescence (AID 1508614;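 active = compound whose remaining NAD level is above about 45 nM, limit read from the data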;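 also: higher remaining NAD means stronger inhibition of SARM1 NADase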). Conditions: SAM-TIR HEK293T lysate NADase, at 1 µM, stronger effect = higher value.
Chain of NAD(+) hydrolase SARM1 (Homo sapiens) (Q6SZW1 whole entry, looked up): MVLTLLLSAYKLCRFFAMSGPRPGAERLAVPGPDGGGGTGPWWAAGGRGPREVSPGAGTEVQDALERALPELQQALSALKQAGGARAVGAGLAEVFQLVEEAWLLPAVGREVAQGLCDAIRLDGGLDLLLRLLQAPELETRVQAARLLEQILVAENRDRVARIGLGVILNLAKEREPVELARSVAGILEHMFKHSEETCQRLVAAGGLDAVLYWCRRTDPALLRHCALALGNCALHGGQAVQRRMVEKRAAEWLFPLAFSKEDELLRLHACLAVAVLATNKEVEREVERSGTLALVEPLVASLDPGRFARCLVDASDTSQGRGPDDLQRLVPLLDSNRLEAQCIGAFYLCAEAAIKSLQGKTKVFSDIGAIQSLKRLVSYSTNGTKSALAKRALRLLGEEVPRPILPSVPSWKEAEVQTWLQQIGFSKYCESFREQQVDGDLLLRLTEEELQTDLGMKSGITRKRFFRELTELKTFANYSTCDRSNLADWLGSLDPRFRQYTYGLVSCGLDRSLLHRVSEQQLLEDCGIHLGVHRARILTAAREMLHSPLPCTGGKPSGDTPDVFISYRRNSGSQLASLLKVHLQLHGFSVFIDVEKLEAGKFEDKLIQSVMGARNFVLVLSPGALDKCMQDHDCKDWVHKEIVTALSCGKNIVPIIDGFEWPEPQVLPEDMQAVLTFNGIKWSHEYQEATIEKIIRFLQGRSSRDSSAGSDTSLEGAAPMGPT
The nature of assay [2]: galactose survival enhancers in mitochondrial complex I cybrids – cell-based, galactose medium, ATP luminescence, primary screen (AID 1645843;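 active = z-score of at least 1.8 in each of two replicates, scored against plate mean and spread of sample wells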;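 also: positive z means more ATP and so rescue of galactose-driven cybrid death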). Conditions: complex I mutant cybrid cells, 72 h, stronger effect = higher value.
Assay [3] can be described thus: growth inhibition, single agent or in combination, cell-based, chromothripsis tumors, cisplatin or BGB combos (AID 1671449).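 Also: cells exposed for 96 hours; 0% = vehicle DMSO and 100% = killing by high DMSO.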 Conditions: LFS_MB_P medulloblastoma cells.
Assay [4] in a line: growth inhibition, single agent and combos, cell-based, chromothripsis tumors, cisplatin or BGB combos (AID 1671450).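 Also: cells exposed to compound for four days; 0% = vehicle DMSO and 100% = cell killing by high DMSO.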 Conditions: HDN33 neuroblastoma cells, stronger effect = higher value.
Assay [5] can be described thus: growth inhibition, single agents and combos, ICB984, cell-based, cisplatin or BGB combos, synergistic combos for chromothripsis tumors (AID 1671451; call rule not given here;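 also: cells exposed for 96 hours before readout; 0% = vehicle DMSO and 100% = killing by high DMSO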). Conditions: ICB984 medulloblastoma cells, drug combinations, stronger effect = higher value.
Assay [6] can be described thus: growth inhibition, single agents and combos, LFS_MB_1R, cell-based, cisplatin or BGB combos, synergistic combos for chromothripsis tumors (AID 1671452).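 Also: cells exposed for 96 hours before readout.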 Conditions: LFS_MB_1R medulloblastoma cells, stronger effect = higher value.
Assay [7] can be described thus: growth inhibition, single agents and combos, HTB85, cell-based, BGB or cisplatin IC20 combos, synergistic combos for chromothripsis tumors (AID 1671453).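 Also: cells exposed for 96 hours before readout; 0% = vehicle DMSO and 100% = high DMSO killing control.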 Conditions: HTB85 osteosarcoma cells, drug combinations, stronger effect = higher value.
Assay [8] is described as follows: growth inhibition, single agents and combos, CRL2098, cell-based, BGB or cisplatin IC20 combos, synergistic combos for chromothripsis tumors (AID 1671454).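 Also: cells exposed for 96 h before readout; 0% = vehicle DMSO and 100% = killing by high DMSO.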 Conditions: CRL2098 osteosarcoma cells, drug combinations, stronger effect = higher value.
A short description of assay [9]: growth inhibition, single agents and combos, HD-MB03, cell-based, BGB or cisplatin IC20 combos, synergistic combos for chromothripsis tumors (AID 1671455; in the data active = inhibition above about 83%;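 also: 0% = vehicle DMSO and 100% = high DMSO as cytotoxic control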). Conditions: HD-MB03 medulloblastoma cells, stronger effect = higher value.
Assay [10] can be described thus: growth inhibition, single agents and combos, UWB1.289, cell-based, BGB or cisplatin combos, synergistic combos for chromothripsis tumors (AID 1671456).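 Also: cells exposed to compound for four days; 0% = vehicle DMSO and 100% = killing by high DMSO.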 Conditions: UWB1.289 ovarian carcinoma cells, stronger effect = higher value.
A short description of assay [11]: growth inhibition, single agents and combos, LFS_MB_2R, cell-based, cisplatin combos, synergistic combos for chromothripsis tumors (AID 1671457).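 Also: cells exposed to compound for four days before readout.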 Conditions: LFS_MB_2R medulloblastoma cells, stronger effect = higher value.
Assay [12] can be described thus: growth inhibition, MDA-MB-436, cell-based, BGB or cisplatin combos, synergistic combos for chromothripsis tumors (AID 1671458; call rule not given here;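 also: cells exposed for 96 hours; 0% = vehicle DMSO and 100% = killing by high DMSO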). Conditions: MDA-MB-436 breast carcinoma growth inhibition, drug combinations, stronger effect = higher value.
Assay [13] is described as follows: UWB1.289_BRCA1 ovarian cancer growth, cell-based, BGB or cisplatin combinations (AID 1671459). Conditions: UWB1.289 BRCA1 ovarian carcinoma, drug combinations, stronger effect = higher value.
Assay [14] is described as follows: drug combination toxicity in non-malignant astrocytes – cell-based, BGB or cisplatin IC20 combos, cytotoxicity control for chromothriptic childhood tumor combination screen (AID 1671460).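 Also: cells exposed to compounds for 96 hours before viability readout; 0% = vehicle and 100% = killing control.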 Conditions: Human astrocytes, viability inhibition, drug combinations, at 0.5 µM, stronger effect = higher value.
A short description of assay [15]: BT084 cell growth, single and combined drugs, ICGC_MB145, cisplatin and BGB IC40 combos (AID 1671461).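 Also: cells exposed to drugs for 96 hours; 0% = vehicle DMSO and 100% = high DMSO full killing control.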 Conditions: BT084 medulloblastoma cells, drug combinations, stronger effect = higher value.
Assay [16] can be described thus: RCMB18 cell growth, single agent and combined, cisplatin and BGB IC40 combos (AID 1671462).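 Also: cells exposed to compound for four days.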 Conditions: RCMB18 medulloblastoma cells, stronger effect = higher value.
Assay [17] in a line: CRL1545 cell growth, single agent and combined, cisplatin and BGB IC20 combos (AID 1671464).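 Also: cells exposed to compound for 96 hours before readout; 0% = vehicle DMSO and 100% = high DMSO killing control.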 Conditions: CRL1545 osteosarcoma cells, stronger effect = higher value.
The subject of a further assay is F380Y. The experiment in a line: BK channel mutant inhibitors and activators – cell-based, U2OS BacMam, thallium flux, beta subunits, selectivity assay, profiling panel (AID 1259406;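 active = thallium flux through the channel raised or lowered by more than 3 SD from vehicle-only wells, actives on both sides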;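 also: initial slope of Thallos dye fluorescence rise after thallium is added; log ratio against the mean of 0.3% DMSO vehicle wells on the same plate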). Conditions: U2OS BacMam BK variants, at 30 µM.
In the next assay the test system is F380Y/beta1. The description is as above. Conditions: U2OS BacMam BK variants, at 30 µM.
Where [18] appears, read: measured here: combination with BGB IC40, at 0.05 µM.
Where [19] appears, read: measured here: with BGB IC20 combination, at 0.5 µM.
The mark [20] stands for this setting: measured here: with cisplatin IC20 combination, at 0.5 µM.
Where [21] appears, read: measured here: combination with cisplatin, at 0.5 µM.
The mark [22] stands for this setting: measured here: combination with cisplatin, at 5 µM.

“And” between values parts separate entries of the source, which are not always exact repeats. Identical values can stand only once. The source made the active and inactive calls. Rule as the data show it, unless noted: active = inhibition above about 80%; inactive = the rest.

`Nc1[nH]c(=O)ncc1F`: the remaining NAD in [1] was 10 nM (inactive). The z-score in assay [2] is 0.61 (inactive). In addition, the inhibition in assay [3] (at 0.5 µM, stronger effect = higher value) is 35.6% (inactive); in assay [3] (measured here: combination with BGB IC20, at 0.005 µM), -27.5%; in assay [3] (measured here: combination with BGB IC40, at 0.005 µM), -28.3%; in assay [3] (setting [18]) it was -22%; in [3] (measured here: combination with cisplatin, at 0.5 µM, stronger effect = higher value), 56.8%; in [3] (measured here: combination with cisplatin, at 5 µM, stronger effect = higher value), -29.9%. Moreover, the inhibition is -19.9% in assay [4] (BGB combo, at 5 µM); -18.6% (inactive) in [4] (at 0.5 µM); -41.9% in assay [4] (cisplatin combo, at 5 µM); -4.48% in assay [4] (setting [19]); -14.6% in [4] (setting [20]); 9.06% in [4] (single agent, at 5 µM). In addition, the inhibition in assay [5] (BGB IC20 combo, at 0.005 µM) was -28.5%; in assay [5] (BGB IC40 combo, at 0.005 µM), -43.6%; in [5] (BGB IC40 combo, at 0.05 µM), -8.87%; in [5] (at 0.5 µM) it was -40.6% (inactive); in [5] (cisplatin combo, at 0.05 µM), -8.87%; in [5] (cisplatin combo, at 0.5 µM), -57.1%. Besides, the inhibition was -45.6% in assay [5] (cisplatin combo, at 5 µM); -3.48% in assay [5] (measured here: 5 uM single agent, at 5 µM); -37.2% (inactive) in assay [6] (at 0.5 µM); -0.509% in [6] (setting [18]); -34.6% in assay [6] (setting [21]); -0.132% in assay [6] (setting [22]). For the same molecule, the inhibition is -19.7% (inactive) in [7] (at 0.5 µM); -43% in assay [7] (measured here: with BGB IC20, at 0.5 µM); -34% in assay [7] (measured here: with BGB IC20, at 5 µM); -6.71% in assay [7] (measured here: with cisplatin IC20, at 0.5 µM); -6.3% in assay [7] (measured here: with cisplatin IC20, at 5 µM); -19.7% in assay [7] (single agent, at 5 µM). Further, the inhibition in assay [8] (at 0.5 µM) was -73.3% (inactive); in [8] (measured here: combination with BGB at IC20, at 0.5 µM), -56.9%; in assay [8] (measured here: combination with cisplatin at IC20, at 0.5 µM) it was -90.3%; in [9] (at 0.5 µM) it was 5.78% (inactive); in [9] (measured here: combo with BGB at IC20, at 0.5 µM), 2.74%; in assay [9] (measured here: combo with cisplatin at IC20, at 0.5 µM) it was 10.4%. The inhibition is -7.68% (inactive) in [10] (at 0.5 µM); -29.7% in assay [10] (measured here: inhibition with BGB combination, at 0.05 µM); -21.7% in assay [10] (measured here: inhibition with cisplatin combination, at 0.05 µM); -27.6% (inactive) in assay [11] (at 0.5 µM); -24.1% in assay [11] (setting [21]); -29.1% in assay [11] (setting [22]). Besides, the inhibition in assay [12] (at 0.5 µM) is -31.1% (inactive); in assay [12] (measured here: BGB combination, at 0.5 µM), -21.4%; in assay [12] (measured here: BGB combination, at 5 µM), -20.1%; in assay [12] (measured here: cisplatin combination, at 0.5 µM), -54.4%; in assay [12] (measured here: cisplatin combination, at 5 µM) it was -28.4%; in assay [13] (BGB combination, concentration series, at 5 µM), -10.1%. The inhibition is -22% (inactive) in assay [13] (at 0.5 µM); -7.2% in [13] (cisplatin combination, concentration series, at 5 µM); -16.9% (inactive) in [14]; -11.3% in assay [14] (measured here: combo with BGB IC20); -15.3% in assay [14] (measured here: combo with cisplatin IC20); -18.1% (inactive) in assay [15] (at 0.5 µM). Further, the inhibition in assay [15] (cisplatin combination, at 0.5 µM) is -7.67%; in assay [15] (cisplatin combination, at 5 µM), -29%; in assay [15] (measured here: BGB IC40 combination 0.05 uM, at 0.05 µM) it was -18.5%; in [15] (single agent, at 5 µM), -35%; in [16] (at 0.5 µM), -4.87% (inactive); in assay [16] (cisplatin combo, at 5 µM), 12.7%. The inhibition in assay [16] (measured here: BGB IC40 combination, at 0.05 µM) is -1.76%; in assay [16] (setting [21]), 22.6%; in assay [16] (single agent, at 5 µM), 67.5%; in assay [17] (at 0.5 µM), -33% (inactive); in assay [17] (setting [19]), -8.11%; in [17] (setting [20]), -45.4%. Besides, the inhibition in assay [17] (single agent, at 0.05 µM) was -16.8%; in assay [17] (single agent, at 5 µM), -1.42%. Besides, the log fold change Tl+ flux with F380Y was 0.0331 (inactive); in the assay with F380Y/beta1, 0.0164 (inactive).

Turning to `CC(Cc1ccccc1)(NC(=O)CN)c1ccccc1` (stereo unspecified), the z-score in [2] was 0.32 (inactive) and -0.22 (inactive). Besides, the log fold change Tl+ flux in the assay with F380Y was 0.0343 (inactive); in the assay with F380Y/beta1 it was 0.0342 (inactive).

Turning to `CC(C)(C(=O)c1cccnc1)c1cccnc1`, the remaining NAD in assay [1] was 100 nM (active). For the same molecule, the z-score in [2] was 0.18 (inactive). The log fold change Tl+ flux in the assay with F380Y is -0.0599 (inactive); in the assay on F380Y/beta1 it was 0.0309 (inactive).

With `COc1ccc(CN2CCN(C(c3ccc(F)cc3)c3ccc(F)cc3)CC2)c(OC)c1OC`, the remaining NAD in [1] was 10 nM (inactive). Moreover, in assay [2], the z-score is -1.88 (inactive) and -2.46 (inactive). For the same molecule, the log fold change Tl+ flux in the assay on F380Y is -0.0546 (inactive); with F380Y/beta1, 0.0295 (inactive).

As for `CC(Oc1c(Cl)cccc1Cl)C1=NCCN1` (stereo unspecified), in assay [1], the remaining NAD is 10 nM (inactive). Besides, in assay [2], the z-score is 0.71 (inactive) and 0.175 (inactive). The log fold change Tl+ flux with F380Y is 0.00819 (inactive); in the assay on F380Y/beta1, -0.000881 (inactive).

As to `CCOC(=O)C1=C(C)NC(C)=C(C(=O)OC)C1c1cccc(Cl)c1Cl` (stereo unspecified), the remaining NAD in [1] is 10 nM (inactive). The z-score in [2] is -1.02 (inactive) and -1.48 (inactive) and 1.76 (inactive). For the same molecule, the log fold change Tl+ flux with F380Y is 0.00922 (inactive); in the assay on F380Y/beta1 it was -0.0618 (inactive).
